Laboratory results taken from PubChem BioAssay AID1210 (NMMLSC, 2008).

molecular target: Estrogen receptor beta (Homo sapiens) (UniProt Q92731); assay: ERbeta ligand binders by competition, primary screen, cell-based, Cos7 ERbeta-GFP, flow cytometry (AID 1210); conditions: fluorescent estrogen binding, ligand binding inhibition, at 0.1 µM, stronger effect = higher value;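 also: 0% = DMSO vehicle wells and 100% = complete loss of labeled estradiol signal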
Sequence (Q92731 whole entry, looked up): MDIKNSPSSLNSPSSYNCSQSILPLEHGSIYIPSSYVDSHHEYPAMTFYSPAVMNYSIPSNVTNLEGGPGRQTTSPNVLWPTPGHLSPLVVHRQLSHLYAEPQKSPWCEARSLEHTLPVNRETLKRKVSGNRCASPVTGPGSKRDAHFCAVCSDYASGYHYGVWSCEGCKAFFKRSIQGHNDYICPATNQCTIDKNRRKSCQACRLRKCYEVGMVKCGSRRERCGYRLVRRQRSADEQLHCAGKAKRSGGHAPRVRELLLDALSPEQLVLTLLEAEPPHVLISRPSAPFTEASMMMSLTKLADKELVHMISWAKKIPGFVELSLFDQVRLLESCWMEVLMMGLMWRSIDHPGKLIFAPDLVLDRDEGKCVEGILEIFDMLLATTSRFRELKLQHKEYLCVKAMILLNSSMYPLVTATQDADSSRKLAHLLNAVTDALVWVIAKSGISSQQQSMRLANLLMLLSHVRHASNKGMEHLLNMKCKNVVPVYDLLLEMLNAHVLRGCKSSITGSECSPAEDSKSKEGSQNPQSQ

SMILES | inhibition
Cc1nnc(NC(=O)Cc2cccs2)s1 | 22%
O=Cc1cn(-c2ccccc2)nc1-c1cc2c(ccc3ccccc32)oc1=O | 81%
COc1cc2cc(C(c3nnnn3C3CCCC3)N3CCc4ccccc43)c(=O)[nH]c2cc1OC (stereo not drawn) | 25%
COc1cc(C2CC(=O)c3c(ccc4ccccc34)N2)ccc1O (stereo not drawn) | 14%
O=C(COC(=O)CCC(=O)c1cccs1)NCc1ccco1 | 12%
COc1ccc(N2Cc3cccc(C(=O)O)c3C2=O)cc1 | 32%
COc1ccc(-c2nnc(-c3cc4c(ccc5ccccc54)oc3=O)o2)cc1 | 6%
Cc1csc2nc(CCNS(=O)(=O)c3ccc4c(c3)OCCO4)cn12 | 87%
Cc1ccc(C2=Nc3ccccc3N=C(c3ccco3)C2)c(O)c1 | 29%
C/C(N)=C(/C#N)C(=O)CSc1nnc(COc2ccccc2Cl)o1 | 44%
CCOc1ccc2nc(NC(=O)CCC(=O)c3cccs3)sc2c1 | 33%
O=C1NC(c2ccc(Br)cc2)Nc2sc3c(c21)CCC3 (stereo not drawn) | 50%
CC(=O)N1c2ccc(Cl)cc2C2C=CCC2C1c1cccc2ccccc12 (stereo not drawn) | 6%
